GPR151 activ: activates the human receptor GPR151. activation, % at 11.2 µM. Q8TDV0. PathHunter beta-arrestin GPR151 cells, luminescence. AID 1508602. 1% of 650,000 active; in the data active = activation above about 4.9%
TEAD-YAP block: TEAD-YAP interaction inhibition | HEK-TIYL cells, TEAD-Gal4/YAP UAS-luciferase luminescence | inhibition, % at 9.12 µM | 1.4% of 640,000 active | AID 1259422; in the data active = inhibition above about 32%
MITF primary: inhibitors of human MITF. AID 1259374. O75030. inhibition, % at 2.6 µM. AlphaScreen MITF homodimerization, bead proximity signal. 0.91% of 650,000 active; in the data active = inhibition above about 50%
Target sequence (O75030 whole entry, looked up): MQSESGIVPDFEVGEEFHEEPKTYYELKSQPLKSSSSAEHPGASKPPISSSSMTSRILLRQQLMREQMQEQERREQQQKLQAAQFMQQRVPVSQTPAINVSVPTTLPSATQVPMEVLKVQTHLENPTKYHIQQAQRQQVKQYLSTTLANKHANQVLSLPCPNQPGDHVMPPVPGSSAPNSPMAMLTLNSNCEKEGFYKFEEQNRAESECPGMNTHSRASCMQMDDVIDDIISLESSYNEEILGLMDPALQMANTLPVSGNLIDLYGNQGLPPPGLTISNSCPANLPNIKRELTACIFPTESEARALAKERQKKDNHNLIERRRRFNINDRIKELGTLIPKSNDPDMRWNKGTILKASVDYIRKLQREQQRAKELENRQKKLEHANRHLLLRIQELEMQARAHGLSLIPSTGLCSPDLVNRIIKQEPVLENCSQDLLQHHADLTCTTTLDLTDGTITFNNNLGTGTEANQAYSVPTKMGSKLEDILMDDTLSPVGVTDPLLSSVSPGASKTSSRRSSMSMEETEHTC
FBW7 act: activators of human E3 ligase FBW7; Q969H0; AlphaScreen FBW7–phospho-cyclin E peptide binding, activator screen; normalized activity (activation), % at 26.1 µM; 0.13% of 650,000 active; AID 1259310; in the data active = normalized activity above about 1.9%;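 also: purified mutant Fbw7 with reduced substrate affinity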
Hits are given with their value; n = inactive; ! = a repeat was not active. In the library only some 3.5% were active in any assay of this set; here they are far more common.

SMILES	GPR151 activ	TEAD-YAP block	MITF primary	FBW7 act
COc1cc(Nc2nc(N3CCCC3CO)nc3c2ncn3-c2ccsc2)cc(OC)c1OC (stereo unspecified)	n	n	n	n
Cn1c(-c2cccc([N+](=O)[O-])c2)cnc1NCc1cccc([N+](=O)[O-])c1	n	n	n	n
Oc1ccc(CCNc2nc(-c3ccc(N4CCOCC4)nc3)nc3c2ncn3-c2ccsc2)cc1	n	65.0	n	n
Cc1ccc(C(=O)c2sc3nc(C)ccc3c2N)c(C)c1	n	37.0	n	n
CCNc1ccc(C(=O)N/N=C(\C)c2cccs2)cc1[N+](=O)[O-]	n	50	n	n
O=C(O)c1cc2c3c(c1)C1C=CCC1C(c1ccc(Cl)cc1)N3CC1CC=CC21 (stereo unspecified)	n	n	88	n
Cc1cccc(NS(=O)(=O)c2cc(Br)cc3c2N(C(=O)C2CC2)CC3)c1	n	70.9	n	n
O=S(=O)(c1ccc(NC(=S)N/N=C/c2cccc(O)c2O)cc1)N1CCOCC1	n	n	59	n
CCOc1ccc(C2Nn3c(C)nnc3SC2C(=O)Nc2ccccc2OC)cc1 (stereo unspecified)	n	n	n	n
COc1ccc(-c2cn3cccnc3n2)cc1NC(=O)COc1ccc(Cl)cc1	n	n	n	n
COc1cccc(-c2nnc3n2N=C(c2ccc(O)c(O)c2)CS3)c1	n	57.8	n	n
CSc1ccccc1NC(=O)c1c(C(F)(F)F)nc2ccccn12	n	n	n	n
Cc1ccsc1/C=C(/C#N)C(=O)NCc1ccccc1	n	n	n	n
N#Cc1c(-c2cccc([N+](=O)[O-])c2)c(C#N)c(=O)n(N)c1N	n	n	n	n
Cc1nc2ccccc2nc1CN1CCC(C2(C)NC(=O)N(Cc3ccsc3)C2=O)CC1 (stereo unspecified)	n	n	n	n
C=CCNS(=O)(=O)c1cc(C(=O)Nc2ccc(Oc3ccccc3)cc2)ccc1F	n	67	n	n
COc1ccc(NCc2ccc(C(=O)O)o2)cc1	n	n	n	n
Cc1nc2ccccn2c1C(=O)Nc1ccc(CC(=O)NCc2cccs2)cc1	n	55	n	n
CCOc1ccc(NC(=O)c2ccc(F)c(S(=O)(=O)NCc3ccccc3)c2)cc1	n	37	n	n
CCN1/C(=C/c2ccc3cc(NC(C)=O)ccc3[n+]2CC)Sc2cc(C)ccc21	n	n	n	n
Cc1ccccc1CNC(=O)C1CC(Cc2cccc(Cl)c2)=NO1 (stereo unspecified)	n	n	n	n
CCOC(=O)Cn1c(O)c(N=NC(=O)CNC(=O)c2ccncc2)c2ccccc21	n	n	n	n
COc1cc(Nc2nc(N3CCN(c4ccccn4)CC3)nc3c2ncn3CCN2CCCC2=O)cc(OC)c1OC	n	33	n	n
CCC1(CCC(=O)NCc2ccc(OC)cc2)CCC(=O)N1 (stereo unspecified)	n	n	n	n
O=C(O)C1CC(=O)N(c2ccc(OCc3ccc(Cl)cc3)cc2)C1 (stereo unspecified)	n	n	n	n
SMILES	GPR151 activ	TEAD-YAP block	MITF primary	FBW7 act
CC1Cc2ccccc2N1CC(=O)Nc1sc2c(c1C(N)=O)CCC2 (stereo unspecified)	n	n	n	n
Nc1cccc(-c2ncc(C(=O)NCc3ccccc3)s2)c1	n	n	n	n
CCOC(=O)c1c(N)sc(C(=O)Nc2cccc(Cl)c2)c1C	n	50	n	n
COc1ccc(C2CC(=O)c3c([nH]c(C(=O)OCCOC(C)C)c3C)C2)cc1 (stereo unspecified)	n	n	n	n
CN(C)c1ccc(/C=N\NC(=O)c2cc(N)ccc2O)cc1	n	n	64	n
CC(=O)Nc1ccc(Nc2nc(Nc3cnccn3)nc3c2ncn3C(C)C)cc1	n	40.9	n	n
CCc1cccc(C)c1NC(=S)N(CCN1CCCCCC1)Cc1ccco1	n	n	n	3.2
CC(=O)Nc1ccc(OCCC[n+]2ccccc2)cc1	n	n	n	1.9
CCOC(=O)C1=C(C)NC2=C(C(=O)CC(c3cccs3)C2)C1c1cccs1 (stereo unspecified)	n	51!	n	n
COc1ccc(-c2nnc3n2N=C(c2ccc(O)c(O)c2)CS3)cc1	n	50.4	n	n
CCN1/C(=C/c2ccc3cc(C)ccc3[n+]2C)Sc2ccccc21	n	75.8	n	n
O=C(CCl)N(C1CCCCC1)C1CCS(=O)(=O)C1 (stereo unspecified)	n	70.1	n	n
COC(=O)C1=C(C)Nc2ncnn2C1c1cc(Br)c(O)c(OC)c1 (stereo unspecified)	n	n	n	n
Oc1ccc(O)c(CN2CCCCCC2)c1	n	n	82	n
CCC(C)NC(=O)CSc1nc2ccsc2c(=O)n1-c1ccc(Cl)c(C)c1 (stereo unspecified)	n	n	n	n
Cn1cnnc1SCC(C)(C)NS(=O)(=O)c1ccccc1	n	n	n	n
Cc1cccc(-n2ncc3c(N4CCCCCC4)ncnc32)c1	n	74	n	n
CC(C)Nc1cc(N2CCN(C)CC2)c2noc3c2c1C(=O)c1ccccc1-3	n	n	52.1	n
Cc1cc2c(cc1C)-c1nc3ccccc3cc1C2=O	n	n	n	n
CN1CCN(Cc2cc(Cl)c(O)c3ncccc23)CC1	n	90.2	97.9	n
CCC(=O)Nc1sc(C(=O)NC2CCCCC2)c(C)c1C(=O)OC	n	37	n	n
O=c1nc2s/c(=C\c3ccc(-c4ccccc4F)o3)c(=O)n2c2sc3c(c12)CCCC3	n	n	n	n
O=C(CCC1(Cc2ccc(F)cc2)CCC(=O)N1)NCc1c(F)cccc1F (stereo unspecified)	n	35.6	n	n
COc1ccc(O)c(/C=N/NC(=O)CCC(=O)Nc2ccccc2)c1	n	n	n	n
COc1ccc(/C=N\NC(=O)c2n[nH]c3c2CCCC3)c(OC)c1OC	n	61.4	n	n
SMILES	GPR151 activ	TEAD-YAP block	MITF primary	FBW7 act
COc1cccc(/C=C2/NC(=O)N(c3ccccc3)C2=O)c1O	n	34.9	n	n
CCN(CC)CCn1c2ccccc2n2cc(-c3ccc(Cl)c(Cl)c3)nc12	n	n	n	6.2
CCN(CC)c1ccc(/C=N/Nc2nn[nH]n2)c(O)c1	n	n	n	n
Cc1cc(C)c(C#N)c(SCc2nc3ccccc3[nH]2)n1	n	n	n	n
COc1cc(CCC(=O)OCC(=O)c2cc(C)n(C3CC3)c2C)cc(OC)c1OC	n	n	n	n
COc1ccc(C(=O)c2cc([N+](=O)[O-])ccc2N2CCOCC2)cc1	n	60	n	n
Cc1ccc2nc(-c3ccc(OC(=O)c4ccc(Br)o4)cc3)sc2c1	n	65.0	n	n
O=C(/C=C/Nc1ccc(Br)cc1F)c1ccccc1	n	83.7	n	n
O=C(O)CCC(=O)Nc1cccc(-c2nc3cc4ccccc4cc3[nH]2)c1	n	34	n	n
CC(c1ccccc1)N1CC(O)=C(c2nc3ccccc3[nH]2)C1=N (stereo unspecified)	n	54.8	n	n
COc1cccc(-c2nnc3sc(CN4CCc5ccccc5C4)cn23)c1	n	49	n	n
O=C(O)CCCCCN1C(=O)CSC1=S	n	32.5	n	n
O=C(COc1ccccc1)N1CCOc2ccc(CN3CCCCC3CO)cc2C1 (stereo unspecified)	n	n	n	n
COc1ccc(C(=O)Nc2ccc3c4c(cccc24)CC3)cc1	n	n	n	n
O=C(NCCN1CCOCC1)c1cccc(-n2ncc3cc(Nc4ccccc4Cl)ccc32)c1	n	n	n	n

Assay outcomes deposited in PubChem BioAssay by The Scripps Research Institute Molecular Screening Center.
